Source: PubChem BioAssay (The Scripps Research Institute Molecular Screening Center)
GPR151 activ = activators of human GPR151, primary screen, cell-based, PathHunter beta-arrestin, luminescence; activation, % at 11.2 µM; G-protein coupled receptor 151 (Homo sapiens), Q8TDV0; actives 1% (n = 650,000); PathHunter beta-arrestin GPR151 cells; in the data active means activation above about 4.9%
Target sequence (Q8TDV0 whole entry, looked up): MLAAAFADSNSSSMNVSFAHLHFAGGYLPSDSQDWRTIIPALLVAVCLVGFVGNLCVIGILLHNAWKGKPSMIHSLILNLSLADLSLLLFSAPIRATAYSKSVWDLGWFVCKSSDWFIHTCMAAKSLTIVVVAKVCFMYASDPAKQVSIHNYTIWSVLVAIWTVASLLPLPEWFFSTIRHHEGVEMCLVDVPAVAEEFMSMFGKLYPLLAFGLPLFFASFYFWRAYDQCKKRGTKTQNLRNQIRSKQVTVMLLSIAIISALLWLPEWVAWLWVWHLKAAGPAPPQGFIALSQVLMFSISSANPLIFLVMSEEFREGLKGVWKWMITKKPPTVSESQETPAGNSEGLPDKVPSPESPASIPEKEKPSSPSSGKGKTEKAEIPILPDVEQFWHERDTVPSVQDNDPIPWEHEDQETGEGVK
TEAD-YAP block = TEAD-YAP interaction inhibition, primary screen, TEAD-YAP interaction inhibitor project, luminescence, HEK-TIYL cells; TEAD-Gal4/YAP UAS-luciferase luminescence; inhibition, % at 9.12 µM; actives 1.4% (n = 640,000); AID 1259422, 2018; in the data active means inhibition above about 32%
FBW7 act = FBW7 E3 ligase activators, primary screen, biochemical, AlphaScreen, human. F-box/WD repeat-containing protein 7 (Homo sapiens), Q969H0. AlphaScreen FBW7–phospho-cyclin E peptide binding, activator screen. normalized activity (activation), % at 26.1 µM. actives 0.13% (n = 650,000). AID 1259310, 2017; in the data active means normalized activity above about 1.9%;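 further: purified mutant Fbw7 with reduced substrate affinity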
MITF inh = MITF inhibitors, primary screen, biochemical, AlphaScreen, human; AlphaScreen MITF homodimerization, bead proximity signal; actives 0.91% (n = 650,000); Microphthalmia-associated transcription factor (Homo sapiens), O75030; inhibition, % at 2.6 µM; in the data active means inhibition above about 50%
Each line names hits and unclear results; the compound was inactive in the other large screens. This is a sample that favours compounds with a hit; in the whole collection about 3.4% have one here.

Cc1ccc(C)n1-c1ccc(C(=O)O)cc1	none
Cn1cnn(CN2CC3(C)CC2CC(C)(C)C3)c1=S (configuration not stated)	none
Cc1ccc(-c2nnn(CC(=O)Nc3ccc(C)c(Cl)c3)n2)c(-n2cnnn2)c1	none
CCOC(=O)C1=C(C)N(C)C(=O)NC1c1cc(Br)c(O)c(OC)c1 (configuration not stated)	none
COc1cc(N2CCOCC2)ccc1Nc1cc(Nc2ccccc2NC(C)=O)c(C(F)(F)F)cn1	TEAD-YAP block 46
COc1cc(C2C3=C(CC(C)(C)CC3=O)OC3=C2C(=O)CC(C)(C)C3)ccc1OCc1ccc(F)cc1	FBW7 act 2.0
Cc1cccc(NCc2ccccc2O)c1C	none
O=C(NC1CCCCC1)N1CCC(c2nc3c(nnn3Cc3ccccc3)c(=O)[nH]2)CC1	TEAD-YAP block 44
CC(=O)NC(c1ccc(C)cc1)c1ccc2cccnc2c1O (configuration not stated)	TEAD-YAP block 85, MITF inh 51
O=c1c2c(-c3ccccc3)csc2nc2c3ccccc3c(NCCCN3CCOCC3)nn12	none
CC1=NN(c2ccccc2)C(=O)C1C(c1ccc([N+](=O)[O-])cc1)C(C#N)C#N (configuration not stated)	none
COc1ccc(S(=O)(=O)N2c3ccccc3CC2C)cc1 (configuration not stated)	TEAD-YAP block 47.5
Nc1ncnc(N2CCCc3ccccc32)c1[N+](=O)[O-]	none
O=C(Nc1ccc(Cc2ccncc2)cc1)c1ccc(Cl)cc1Cl	TEAD-YAP block 38.3
CCN1/C(=C/c2ccc3ccccc3[n+]2CC)Sc2cc(OC)c(OC)cc21	TEAD-YAP block 91.3
CCC[C@@H]1NC(=O)[C@H]2CN(C(=O)c3ccc(OC)cc3)CCN2C1=O	none
CN1CCN(CCCOc2cccc(C(C)(C)C)c2)CC1	none
Cc1cc(C(=O)COC(=O)c2ccccc2)c(C)n1CC(F)(F)F	none
CC(C)(C)c1ccc(C(=O)Nc2nc3ccccc3s2)cc1	TEAD-YAP block 39.2
Cc1ccc(C(=O)Nc2ccc3c(c2)OCCO3)c(C)c1	TEAD-YAP block 89
COc1ccc(CNC(=O)Cc2nn(C)c(=O)c3ccccc23)cc1	TEAD-YAP block 38
Cc1ccc(NC(=O)O/N=C\c2ccc(N(C)C)cc2)cc1	TEAD-YAP block 34
c1ccc2c(c1)CC(c1nc3ccc(-c4ccncc4)cc3[nH]1)CCO2 (configuration not stated)	TEAD-YAP block 41
NC1=NC(=Nc2ccc(N3CCOCC3)cc2)c2ccccc21	TEAD-YAP block 48
COc1cc(C(=O)Nc2cccc(-c3nc4ncccc4o3)c2)ccc1OCc1ccc(Cl)cc1	none
C/C(CC(=O)Nc1ccccc1C)=N\NC(=O)C(=O)Nc1ccccc1C	FBW7 act 2.0
Cc1ccc(NC(=O)N2CCCc3ccccc32)cc1	none
CNS(=O)(=O)c1ccccc1Nc1cc(Nc2cc(-c3cncnc3)nc(C)n2)ncc1C(F)(F)F	TEAD-YAP block 68
O=C(NC1CCCC1)c1cc(-c2ccc(O)cc2)on1	TEAD-YAP block 40
CCOc1ccc(S(=O)(=O)NCc2ccco2)c(C)c1C	none
O=C(Nc1cccc(I)c1)c1cc([N+](=O)[O-])ccc1Cl	TEAD-YAP block 45
CN1CCN(C(=O)c2ccc(-c3nc(N)c4ncn(-c5ccccc5)c4n3)cc2)CC1	none
O=c1oc2cc([N+](=O)[O-])ccc2n1CNc1ccccc1Cl	none
CCOC(=O)c1c(C)[nH]c(C(=O)N/N=C\c2cccc(OC)c2)c1C	TEAD-YAP block 45.7
CC(C)c1cc(C(=O)NCc2ccco2)nn1-c1nc2ccccc2s1	TEAD-YAP block 78
COc1ccc(OC)c(NC(=O)c2c(Cl)nc(Cl)c(Cl)c2Cl)c1	TEAD-YAP block 64.4
COc1cc(/C=C2/C=C(c3ccc(C)cc3)OC2=O)ccc1C	TEAD-YAP block 32.4
Cc1c(C(=O)OC2CCCC2)[nH]c2c1C(=O)CC(c1ccco1)C2 (configuration not stated)	TEAD-YAP block 55
Cc1ccc(-c2nnc(Nc3ccc(Cl)c(Cl)c3)c3ccccc23)cc1	none
Nc1c(C(=O)Nc2ccccc2)sc2nc3c(cc12)CCC3	none
CCc1ccc2c(c1)[C@H]1OCC[C@H]1[C@@H](c1cccs1)N2	TEAD-YAP block 47
COc1cc(/C=C2/NC(=O)N(Cc3ccc(Br)cc3)C2=O)cc2c1OCO2	TEAD-YAP block 59.8
C=CCOC(=O)C1=C(C)NC(C)=C(C(=O)OCC=C)C1c1cn(-c2ccccc2)nc1-c1cccc([N+](=O)[O-])c1	none
O=C(N/N=C/c1ccc2ccccc2c1)c1ccc(O)cc1O	TEAD-YAP block 36.6
O=C1CCCN1CCCNc1nc(NC2CC2)c2ncn(-c3ccccc3)c2n1	TEAD-YAP block 42
CCCN(CCO)Cc1cccc2ccccc12	none
Cc1ccc(N(CCCCN2C(=O)c3ccccc3C2=O)C(=O)c2ccccc2)cc1	none
CCCn1c(=NC(=O)C(C)(C)C)c(C(=O)OCC)cc2c(=O)n3ccccc3nc21	none
O=c1c2c3c(sc2[nH]c(=S)n1-c1ccccc1)CCC3	none
Cn1c(=O)cc(N2CCN(c3cccc(Cl)c3)CC2)[nH]c1=O	TEAD-YAP block 38
CCOC(=O)c1cnc2c(OC)cccc2c1NCCCOC	none
O=C1C(C=NCc2cccnc2)=C(O)c2ccccc21	TEAD-YAP block 38.5
CCN(C1=C(N2CCCC2)C(=O)c2ccccc2C1=O)c1ccccc1	MITF inh 69
Cc1cnc(Nc2ccc(-n3ccnc3)cc2)nc1NCc1cccc(C(F)(F)F)c1	TEAD-YAP block 37
Cc1[nH]c2ccc(F)cc2c1CCNS(=O)(=O)c1cc([N+](=O)[O-])ccc1Cl	TEAD-YAP block 61
O=C(O)CCCCCN1C(=O)/C(=C/c2cccc(O)c2)SC1=S	TEAD-YAP block 45
O=C(Nc1ccc2c(c1)CN(C(=O)C1CCOC1)CC2)c1ccccc1Cl (configuration not stated)	TEAD-YAP block 51
CCC1CCCCN1Cc1c(O)ccc2c(=O)c(-c3ccc(OC)c(OC)c3)c(C(F)(F)F)oc12 (configuration not stated)	none
FC(F)(F)c1cccc(CNc2nc(NCc3cccnc3)nc3c2ncn3-c2ccccc2)c1	TEAD-YAP block 47.8
Cc1nccn1CC(O)COc1cccc2ccccc12 (configuration not stated)	none
OC[C@@H]1CCCN1c1ccnc2c(-c3ccccc3F)cnn12	TEAD-YAP block 90
CC(C)C[C@@H]1NC(=O)[C@@H]2C[C@H](NC(=O)c3ccc(-c4ccccc4)cc3)CN2C1=O	none
COc1cc(CNCc2cc(-c3cccnc3)ccc2O)cc(OC)c1OC	none
CCN(CC)c1ccc(C(=O)c2ccc(N(CC)CC)cc2)cc1	TEAD-YAP block 34
CCOc1ccccc1CN1CCN(Cc2cc(=O)c3ccccc3[nH]2)CC1CCO (configuration not stated)	TEAD-YAP block 48
c1ccc(C2=NNC(c3ccccc3)=NN2)cc1	TEAD-YAP block 42
COc1ccccc1C(=O)Nc1cccc(N2CCC(NCCc3cnccn3)CC2)c1	none
CC(NC(=O)CCC(=O)N1CCOc2ccccc21)c1ccccc1 (configuration not stated)	none
O=C(NCc1ccccc1Cl)c1ccc2c(=O)n(C3CCCCC3)c(SCc3ccccn3)nc2c1	none
